From PubChem BioAssay (NCATS) come the findings set out here.

The nature of experiment [1]: qHTS Assay for Lipid Storage Modulators (AID 1519; calls by dose curve; as to activity change, negative = inhibition: % is scaled to controls: 0 for no effect and ±100 for the full control effect). The following applies: Drosophila S3 cells, BODIPY lipid droplet/cell ratio, laser cytometry, cells loaded with oleic acid. Summed up: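 Cells seeded at 5,000 per well were treated with compounds over a concentration series and loaded with oleic acid (400 uM, as added). Lipid droplet fluorescence (488 nm excitation, 500-530 nm channel) was read by laser-scanning cytometry and normalized to 20 uM Triacsin C.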

Experiment [2] in a line: Validation of Assay for Modulators of Lamin A Splicing (AID 1459; active = well fitted curve in the direction sought with a large enough effect in the signal ratio; the % refers to the signal ratio;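 also: cells exposed to compound for two days before reading; 0% is about no effect; ratio rise marks activators and ratio drop marks inhibitors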). As to conditions: Lamin A splicing dual RFP/GFP fluorescence reporter; series mostly up to 9.22 µM. The procedure, abridged:
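Splicing correction read as GFP (500-530 nm) over DsRed2 (575-640 nm) object intensity after 48 h compound exposure of reporter HeLa S3 clones (600 cells/well, 2% FBS medium); ancitabine and cycloheximide titrations, 0.5% DMSO as vehicle.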

The nature of experiment [3]: Counterscreen for APE1 Inhibitors: Fluorescent Dye Displacement Validation Assay (AID 1707). Also: potency is read from the fitted curve at half-maximal effect.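 As to activity change, negative = inhibition: plate controls were ThO with dsDNA and no compound for no effect and ThO without dsDNA for full effect.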 As to conditions: fluorescent dye displacement from DNA; series mostly up to 57.1 µM. Summed up: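 Assay buffer: Tris-HCl pH7.5 with 50mM NaCl, 2 mM MgCl2, 0.01% Tween-20. Dye 250 nM, duplex 50 nM final. Readout: decrease in ThO endpoint fluorescence, 480 nm excitation, 540 nm emission.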

For experiment [4], the target named is ATP-dependent DNA helicase Q1 (Homo sapiens) (UniProt P46063). As to the kind of experiment: qHTS Validation Assay for Inhibitors of RecQ-Like Dna Helicase 1 (RECQ1) (AID 2353). Also: potency is read from the fitted curve at half-maximal effect.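 As to activity change, negative = inhibition: plate controls were DMSO vehicle for no effect and enzyme-free control for full effect.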 As to conditions: recombinant RECQ1 helicase DNA unwinding assay; series mostly up to 25.6 µM. The procedure, abridged:
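50 nM RECQ1T1 preincubated 15 min with compound in Tris pH 8.0 buffer with MgCl2, DTT, Tween-20 and 2.5 ug/ml poly(dI-dC); started with 200 nM TAMRA/BHQ-2 forked duplex and 2 mM ATP. Unwinding read as fluorescence (525/598 nm), two reads 2 h apart.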

Experiment [5] deals with Alpha-galactosidase A (Homo sapiens) (UniProt P06280). As to the kind of experiment: Counterscreen for Glucocerebrosidase Inhibitors: qHTS Assay for Human alpha-Galactosidase at pH 4.5 (AID 992). Also: 0% is about no effect. As to conditions: purified enzyme, fluorogenic substrate; series mostly up to 76.9 µM. Summed up:
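Concentration-response curves (0.7 nM to 77 uM final) were modeled with the Hill equation to give AC50. Reactions: 2 nM enzyme, 80 uM fluorogenic alpha-galactoside, pH 4.5 citric acid buffer, 20 min, room temperature.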

Experiment [6] has as its target alpha-glucosidase (Oryza sativa, rice) (UniProt Q653V4). Put plainly: Counterscreen for Glucocerebrosidase Inhibitors: qHTS Assay for Rice alpha-Glucosidase at pH 5.0 (AID 997).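 Also: 0% = full activity with enzyme and -100% = basal without enzyme.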 As to conditions: rice alpha-glucosidase enzyme activity; series mostly up to 76.9 µM. The procedure, abridged:
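Rice alpha-glucosidase (4 nM final) with 400 uM 4-methylumbelliferyl-alpha-D-glucopyranoside in citrate buffer pH 5.0, 20 min at room temperature, stopped at pH 10; fluorescence 365/440 nm, compounds 0.7 nM–77 uM, AC50 from Hill fits.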

In experiment [7] the target is DNA repair nuclease/redox regulator APEX1 (Homo sapiens) (UniProt P27695). As to the kind of experiment: qHTS Validation Assay for Inhibitors of the Human Apurinic/apyrimidinic Endonuclease 1 (APE1) (AID 1705; also: potency is read from the fitted curve at half-maximal effect;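 as to activity change, negative = inhibition: TAMRA fluorescence gain over two minutes as APE1 cuts a quenched THF abasic duplex; % is scaled to controls: 0 for no effect and ±100 for the full control effect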). The following applies: purified APE1 endonuclease activity, fluorescence, titration; series mostly up to 57.1 µM. Summed up:
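Activity read as rising fluorescence (598 nm emission, 525 nm excitation) from incision of a TAMRA/BHQ-2 duplex carrying a THF abasic site (50 nM). Compound and enzyme sat 15 min at RT before substrate start; signal change between first and third 60-s reads.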

The nature of experiment [8]: qHTS for differential inhibitors of proliferation of Plasmodium falciparum line 7G8 (AID 1815).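 Also: parasite growth measured after three days of incubation.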 Also: potency is read from the fitted curve at half-maximal effect.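 As to activity change, negative = inhibition: plate controls were vehicle wells for no effect and reference inhibitor wells for full effect.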 The following applies: Plasmodium falciparum 7G8 proliferation inhibition; series mostly up to 28.7 µM.
Experiment [9] is described as follows: qHTS for differential inhibitors of proliferation of Plasmodium falciparum line GB4 (AID 1816).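 Also: parasite growth measured after 72 h incubation.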 Also: potency is read from the fitted curve at half-maximal effect.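 As to activity change, negative = inhibition: 0% = vehicle DMSO and -100% = reference inhibitor.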 The following applies: Potency: Plasmodium falciparum GB4 proliferation inhibition; series mostly up to 28.7 µM.
The nature of experiment [10]: qHTS for differential inhibitors of proliferation of Plasmodium falciparum line 3D7 (AID 1876). Also: potency is read from the fitted curve at half-maximal effect. The following applies: P. falciparum 3D7 proliferation inhibition; series mostly up to 28.7 µM.
Experiment [11] is described as follows: qHTS for differential inhibitors of proliferation of Plasmodium falciparum line D10 (AID 1877).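 Also: parasites grown with compound for 72 h before DNA staining.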 Also: potency is read from the fitted curve at half-maximal effect.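 As to activity change, negative = inhibition: plate controls were vehicle wells for no effect and reference inhibitor wells for full effect.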 As to conditions: series mostly up to 28.7 µM.
Experiment [12] can be described thus: qHTS for differential inhibitors of proliferation of Plasmodium falciparum line W2 (AID 1883).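 Also: parasites grown with compound for 72 h before lysis and staining.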 Also: potency is read from the fitted curve at half-maximal effect.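 As to activity change, negative = inhibition: 0% = vehicle wells and -100% = control inhibitor wells.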 The following applies: Potency: Plasmodium falciparum W2 proliferation inhibition; series mostly up to 28.7 µM.
Experiment [13] can be described thus: qHTS for differential inhibitors of proliferation of Plasmodium falciparum line HB3 (AID 1886).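 Also: parasites grown with compound for 72 h before SYBR Green readout.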 Also: potency is read from the fitted curve at half-maximal effect.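 As to activity change, negative = inhibition: plate controls were vehicle for no effect and reference inhibitor for full effect.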 The following applies: Potency: Plasmodium falciparum HB3 proliferation inhibition; series mostly up to 28.7 µM.
Experiment [14] is described as follows: qHTS Assay for Modulators of Human Peripheral Myelin Protein 22 (PMP22) Expression/Activity (AID 1967; active = well fitted curve in the direction sought with a large enough effect in the signal ratio; the % refers to the signal ratio;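 also: 0% = untreated cells and 100% end not stated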). As to conditions: Cell-based PMP22 reporter, dual-color luciferase ratio, 0% = compound-free control cells, mouse Pmp22 promoter in mouse Schwann cells; series mostly up to 115 µM. The procedure, abridged: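 Readout is the corrected green/red luminescence ratio after 24 h compound exposure, normalised to untreated cells (0%). Engineered MSC80 mouse Schwann cells express green luciferase from the mouse Pmp22 promoter and red luciferase from EF-alpha as internal control.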

Experiment [15] addresses Ferritin light chain (Equus caballus) (UniProt P02791). As to the kind of experiment: qHTS Validation Assay for Identification of Novel General Anesthetics (AID 2323). Also: % is scaled to controls: 0 for no effect and ±100 for the full control effect. As to conditions: horse apoferritin, anesthetic-site fluorescent probe displacement; series mostly up to 76.9 µM. The procedure, abridged: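 Competitive displacement of the profluorescent anesthetic 1-AMA (50% saturated, PBS) from 10 uM apoferritin, 10 min, room temperature. Activity is normalized 380/535 nm fluorescence; concentration-response fitted with a four-parameter Hill equation.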

Where [16] appears, read: measured here: cell count channel max response.
[17] abbreviates: measured here: lipid channel max response.

Several values for one entry are separate records, joined by “and”; a condition that tells them apart may be missing. Equal values may be shown once. Inconclusive results are not listed. Activity calls are given as the source filed them. Unless noted, calls follow the shape of the dose curve; as a rule, active = well fitted curve in the direction sought with a large enough effect; inconclusive = small, poorly fitted or top-dose-only effect, or another doubt; inactive = no such curve, though single readings can be large; an effect the other way counts as inactive or inconclusive.

Sequence of DNA repair nuclease/redox regulator APEX1 (Homo sapiens) (P27695 whole entry, looked up): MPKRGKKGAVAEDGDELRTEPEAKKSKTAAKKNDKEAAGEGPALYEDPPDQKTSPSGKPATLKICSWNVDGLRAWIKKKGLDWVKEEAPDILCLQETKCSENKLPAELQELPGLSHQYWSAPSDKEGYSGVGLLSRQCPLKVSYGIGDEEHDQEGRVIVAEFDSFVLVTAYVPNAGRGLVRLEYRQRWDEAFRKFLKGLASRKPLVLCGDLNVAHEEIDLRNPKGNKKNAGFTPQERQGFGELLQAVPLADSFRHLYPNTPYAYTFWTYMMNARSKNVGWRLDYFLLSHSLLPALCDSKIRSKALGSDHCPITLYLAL
Sequence of Ferritin light chain (Equus caballus) (P02791 2-175 limits assumed): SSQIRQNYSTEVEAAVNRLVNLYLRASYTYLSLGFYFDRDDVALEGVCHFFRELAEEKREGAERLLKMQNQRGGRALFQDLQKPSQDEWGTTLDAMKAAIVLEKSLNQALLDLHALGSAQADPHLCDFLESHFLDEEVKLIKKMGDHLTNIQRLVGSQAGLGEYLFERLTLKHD
Sequence of ATP-dependent DNA helicase Q1 (Homo sapiens) (P46063 whole entry, looked up): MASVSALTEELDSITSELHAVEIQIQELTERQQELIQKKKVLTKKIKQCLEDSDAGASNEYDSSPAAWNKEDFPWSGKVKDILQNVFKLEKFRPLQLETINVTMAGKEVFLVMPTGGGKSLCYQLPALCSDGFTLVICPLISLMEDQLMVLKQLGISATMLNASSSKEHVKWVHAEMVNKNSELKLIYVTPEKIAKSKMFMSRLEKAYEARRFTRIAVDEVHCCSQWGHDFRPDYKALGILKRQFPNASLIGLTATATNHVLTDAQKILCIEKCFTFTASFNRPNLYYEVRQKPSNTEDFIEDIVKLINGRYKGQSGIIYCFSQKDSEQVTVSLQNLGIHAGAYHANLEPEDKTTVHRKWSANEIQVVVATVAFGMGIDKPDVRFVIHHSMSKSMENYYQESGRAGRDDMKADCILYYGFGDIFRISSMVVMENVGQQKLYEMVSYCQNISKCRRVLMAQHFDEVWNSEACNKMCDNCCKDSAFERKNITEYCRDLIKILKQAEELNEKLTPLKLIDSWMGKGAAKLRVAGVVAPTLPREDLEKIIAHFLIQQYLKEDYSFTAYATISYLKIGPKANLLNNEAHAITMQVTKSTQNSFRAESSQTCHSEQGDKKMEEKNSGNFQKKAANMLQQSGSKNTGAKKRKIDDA
Sequence of Alpha-galactosidase A (Homo sapiens) (P06280 whole entry, looked up): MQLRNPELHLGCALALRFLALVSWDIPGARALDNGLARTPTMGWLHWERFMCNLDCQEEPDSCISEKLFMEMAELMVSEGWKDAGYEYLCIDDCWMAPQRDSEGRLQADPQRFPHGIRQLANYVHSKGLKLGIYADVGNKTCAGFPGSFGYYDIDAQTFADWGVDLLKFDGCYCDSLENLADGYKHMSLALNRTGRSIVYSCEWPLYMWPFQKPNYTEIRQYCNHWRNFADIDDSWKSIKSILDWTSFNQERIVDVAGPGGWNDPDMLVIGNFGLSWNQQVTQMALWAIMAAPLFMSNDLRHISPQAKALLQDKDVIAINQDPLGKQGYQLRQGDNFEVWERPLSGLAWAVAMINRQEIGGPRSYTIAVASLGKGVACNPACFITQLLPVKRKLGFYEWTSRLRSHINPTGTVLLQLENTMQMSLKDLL

`O=c1cc(CO)occ1O`: the activity change, negative = inhibition in [1] (at 57.5 µM (top of the series)) is 0.978% (inactive). The max response in experiment [1] (setting [16]) is 23.1%; in experiment [1] (setting [17]) it was 26.9%.

Regarding `CN(C)CCN(Cc1ccccc1)c1ccccn1`, the activity change, negative = inhibition in experiment [1] (at 57.5 µM (top of the series)) was 1.48% (inactive). The max response stood at 12.3% in [1] (setting [16]) and 16.2% in experiment [1] (setting [17]).

Take `CNCCC(Oc1ccc(C(F)(F)F)cc1)c1ccccc1` (stereo not drawn): in [2], the compound was classed as inactive. Besides, the Potency entry in [3] and in [4] was “inactive” in each case.

Regarding `O=c1cc[nH]c(=S)[nH]1`, in [1] (at 57.5 µM (top of the series)), the activity change, negative = inhibition was 7.12% (inactive). The max response amounted to 11.5% in experiment [1] (setting [16]) and 29.2% in experiment [1] (setting [17]).

Take `Cc1c(Cl)cccc1Nc1ccccc1C(=O)O`: the activity change, negative = inhibition in experiment [1] (at 25.7 µM (top of the series)) is -0.93% (inactive). Further, the max response is -6.86% in experiment [1] (setting [16]) and -11.8% in experiment [1] (setting [17]).

Regarding `C=Cc1c(C)c2cc3[nH]c(cc4nc(cc5nc(cc1[nH]2)C(C)=C5CCC(=O)O)C(CCC(=O)O)=C4C)c(C)c3C=C`, the result in experiment [5], in [6], in experiment [2] and in experiment [14] was inactive. Besides, the activity change, negative = inhibition in [1] (at 57.5 µM (top of the series)) was 12.2% (inactive). For the same compound, the max response in experiment [1] (setting [16]) turned out to be 1.69%; in [1] (setting [17]) it was 21.3%. Besides, the figures for the Potency in [7], in [3] and in experiment [4] were 5.01 µM (active), 7.94 µM (active) and 11.2 µM (active), respectively. Moreover, the Potency result in experiment [8], in [9], in experiment [10], in experiment [11], in experiment [12] and in experiment [13] was “inactive” throughout.

As to `CN1CCN(C2Cc3ccccc3Sc3ccc(Cl)cc32)CC1` (stereo not drawn), the result in experiment [2] was inactive. The activity change, negative = inhibition in experiment [1] (at 57.5 µM (top of the series)) is 1.27% (inactive). Also, the max response was -11.4% in experiment [1] (setting [16]) and -9.31% in experiment [1] (setting [17]). Further, the Potency result in experiment [7], in experiment [3] and in [4] was “inactive” each time. For the same compound, the Potency is 6.31 µM (active) in experiment [8]; 11.2 µM (active) in experiment [9]; 10 µM (active) in experiment [10]; 5.01 µM (active) in experiment [12]; 10 µM (active) in experiment [13].

Take `CCCCCCCCCCCCCCCC(=O)NCCO`: the result in experiment [5], in experiment [6], in [2], in [14] and in experiment [15] was inactive. For the same compound, the Potency entry in experiment [7], in experiment [3], in experiment [11] and in experiment [4] was “inactive” throughout. Also, the figures for the Potency in experiment [10] and in experiment [12] were 12.6 µM (active) and 3.16 µM (active), respectively.

For `CC(CN(C)C)CN1c2ccccc2CCc2ccccc21` (stereo not drawn), the call in experiment [2] and in [15] was inactive. In addition, the activity change, negative = inhibition in [1] (at 57.5 µM (top of the series)) was 8.3% (inactive) and -0.445% (inactive). In addition, the max response was -4.41% and -13% in [1] (setting [16]); 4.99% and -13.2% in experiment [1] (setting [17]). In addition, the Potency entry in experiment [7], in experiment [3] and in experiment [4] was “inactive” in each case. Also, the Potency is 8.91 µM (active) in experiment [8]; 5.62 µM (active) in [9]; 8.91 µM (active) in experiment [10]; 11.2 µM (active) in experiment [11]; 6.31 µM (active) in experiment [12]; 11.2 µM (active) in [13].

On to `CNCC(O)c1ccc(O)c(O)c1` (stereo not drawn), for which the compound was classed as inactive in experiment [2] and in experiment [15]. In addition, the Potency result in experiment [7], in experiment [3] and in [4] was “inactive” throughout. In addition, the Potency in experiment [12] was 14.1 µM (active).

For the compound `N=c1c[n+](N2CCOCC2)[n-]o1`, the compound was classed as inactive in experiment [5], in experiment [6], in [2], in [14] and in experiment [15]. In addition, in experiment [1] (at 57.5 µM (top of the series)), the activity change, negative = inhibition was -0.431% (inactive). Further, the max response came to 25.9% in experiment [1] (setting [16]) and 27.5% in experiment [1] (setting [17]). The Potency result in experiment [3], in experiment [8], in experiment [9], in [11], in experiment [13] and in experiment [4] was “inactive” each time.
